# An excerpt weighted towards active compounds, which were near 2.4% of everything screened.
# TLR4 MyD88 comp: inhibitors of human TLR4-MyD88 binding | HeLa CL3-4 TLR4/MyD88 BLA complementation, FRET ratio | hit rate 0.18% among 200,000 | inhibition, % at 8.4 µM; in the data active = inhibition above about 25%;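 also: 0% = vehicle and 100% = reference inhibitor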
# CRFBP-R2 block: blocks CRF-induced signaling of the CRF-BP/CRF-R2 complex. hit rate 0.59% among 350,000. HEK293 CRF-R2/CRF-BP, CRF-induced calcium fluorescence. inhibition, % at 11.8 µM;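 active = inhibition of the ligand-induced calcium signal above about 50% at the single tested concentration, limit read from the data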
# m5-HT2A agonist: activates the mouse 5-HT2A serotonin receptor; P35363; CHO-K1 mHTR2A beta-arrestin complementation, luminescence; percent of 30 µM serotonin response; activation, % at 7.6 µM; hit rate 0.66% among 360,000;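 active = activation above a run cutoff, the mean activation of all tested compounds plus 3 SD, cut at about 14% in these data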;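 also: 0% = plate median of compound wells and 100% = 30 µM serotonin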
# TLR9-MyD88 inh: inhibitors of human TLR9-MyD88 binding; Q9NR96+Q99836; CHO BLA complementation TLR9-MyD88, CCF4 FRET ratio; inhibition, % at 4.98 µM; hit rate 0.21% among 340,000; AID 504734;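 active = inhibition above the mean over all tested compounds plus 3 SD, cut at about 21% in these data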;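 also: 0% = DMSO only wells and 100% = clavulanate BLA inhibitor control wells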
# NOD2-RIPK2 inh: NOD2-RIPK2 protein interaction inhibition; inhibition, % at 4.98 µM; AID 624267; hit rate 0.38% among 360,000; CHO BLA complementation NOD2-RIPK2, CCF4 ratio; in the data active = inhibition above about 21%;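 also: 0% = vehicle only and 100% = reference blocker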
# ABHD5-PLIN5 inh: blocks binding of human ABHD5 to perilipin-5 | Q00G26+Q8WTS1 | Split G. princeps luciferase complementation, luminescence, 4 h | inhibition, % at 4 µM | hit rate 0.78% among 360,000 | AID 602281;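 active = inhibition above the mean inhibition across every tested compound plus 3 SD, cut at about 22% in these data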;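 also: 0% = DMSO only wells and the 100% control is not disclosed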
# TLR9-MyD88 cf: confirmation of human TLR9-MyD88 binding inhibitors; shares compounds with TLR9-MyD88 inh; inhibition, % at 4.98 µM; hit rate 51% among 680; CHO TLR9/MyD88 BLA complementation, CCF4 FRET ratio;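 active = mean inhibition across three repeats above about 21% taken from the earlier screen, limit read from the data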;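 also: blue over green emission ratio reports constitutive TLR9 MyD88 association via BLA complementation; 0% = DMSO vehicle wells and 100% = clavulanate BLA inhibitor wells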
# BLA counter-1: counter-screen for TLR9-MyD88 inhibitors: non-selective beta-lactamase inhibitors; shares compounds with TLR9-MyD88 inh; hit rate 7% among 680; CHO-BLA cells, CCF4 FRET ratio, BLA reporter; AID 540251; inhibition, % at 4.98 µM;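 active = mean inhibition above a 50% cutoff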;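 also: counterscreen of TLR9-MyD88 hits on CMV-driven BLA in CHO-K1 cells; 0% = DMSO alone and 100% = clavulanate blocking BLA; higher means less blue over green ratio so more BLA blockade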
# TLR9 CHO cytotox: counter-screen for TLR9-MyD88 inhibitors: cytotoxicity in CHO cells. shares compounds with TLR9-MyD88 inh. luminescence. inhibition, % at 4.98 µM. hit rate 39% among 680; in the data active = inhibition above about 11%
# ABHD5-PLIN5 conf: ABHD5-PLIN5 interaction inhibition, confirmed. biochemical ABHD5-PLIN5 interaction, luminescence. inhibition, % at 4 µM. shares compounds with ABHD5-PLIN5 inh. hit rate 67% among 2,200; in the data active = inhibition above about 23%;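 also: 0% = DMSO vehicle wells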
# HNF4 counter: HNF4 split-luciferase signal hit, counter-screen; shares compounds with ABHD5-PLIN5 inh; HNF4 dimerization, luminescence, biochemical; inhibition, % at 4 µM; hit rate 77% among 2,200; AID 651674;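 active = mean inhibition across replicate wells exceeding the computed hit threshold, cut at about 13% in these data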;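 also: light from luciferase halves that rejoin when HNF4 fusion proteins dimerize; 0% = DMSO only wells and the 100% control is not given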
# NOD2-RIPK2 conf: confirmation of human NOD2-RIPK2 interaction inhibitors | shares compounds with NOD2-RIPK2 inh | CHO cells, NOD2-RIPK2 BLA complementation, CCF4 FRET | inhibition, % at 4.98 µM | hit rate 70% among 1,200;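 active = mean inhibition across replicates above a set limit taken from the earlier primary screen, cut at about 21% in these data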;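 also: 0% = DMSO-only wells and the high end = clavulanate BLA-blocked wells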
# BLA counter-2: hits BLA reporter in NOD2-RIPK2 inhibitor counterscreen. shares compounds with NOD2-RIPK2 inh. CHO BLA reporter, CCF4 FRET ratio. inhibition, % at 4.98 µM. hit rate 57% among 1,200;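 active = mean inhibition above the low-control mean inhibition plus three low-control SD, cut at about 11% in these data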;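 also: 0% = DMSO only wells and 100% = clavulanate high control wells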
# An asterisk follows results filed as active; nt = no result given.
SMILES,TLR4 MyD88 comp,CRFBP-R2 block,m5-HT2A agonist,TLR9-MyD88 inh,NOD2-RIPK2 inh,ABHD5-PLIN5 inh,TLR9-MyD88 cf,BLA counter-1,TLR9 CHO cytotox,NOD2-RIPK2 conf,BLA counter-2,others
COc1ccc(S(=O)(=O)NCC(c2cccnc2)N2CCN(c3ccccc3)CC2)cc1C (stereo not drawn),3,-35,4,0,5,6,nt,nt,nt,nt,nt,
COc1ccc(-c2cc3ccc(O)cc3oc2=O)cc1,nt,-15,5,21*,39*,13,17,26,1,43*,52*,
O=C(/C=C\c1ccccc1)Nc1ccc(NC(=O)c2ccco2)cc1,6,-8,0,8,-1,6,nt,nt,nt,nt,nt,
COc1ccc(OC)c(NC(=O)CCNC(=O)N2CC(=O)Nc3ccccc32)c1,nt,-14,3,7,-3,8,nt,nt,nt,nt,nt,
O=C(Nc1cccc(C(F)(F)F)c1)Nc1nnc([C@@H]2C[C@H](O)[C@@H](CO)O2)s1,nt,nt,-3,nt,-4,3,nt,nt,nt,nt,nt,
CCCCCCN1CCN(C2CN(Cc3cn(Cc4ccc(C)cc4)nn3)S(=O)(=O)C2)CC1 (stereo not drawn),nt,nt,2,nt,0,-13,nt,nt,nt,nt,nt,
Nn1c(SC/C=C/c2ccccc2)nnc1-c1ccco1,2,-4,2,6,5,7,nt,nt,nt,nt,nt,
COc1cccc(C(=O)c2ccccc2C(=O)O)c1,nt,nt,4,nt,2,-3,nt,nt,nt,nt,nt,
CCOC(=O)c1sc(-c2ccc(C(F)(F)F)cc2)nc1O,nt,54*,1,28*,25*,0,14,18,0,65*,67*,
CC1=C(C(=O)N(C)C)CC(CC(=O)NCc2cccs2)C(=O)N1Cc1ccc(F)cc1 (stereo not drawn),nt,nt,-1,nt,-9,4,nt,nt,nt,nt,nt,
COc1ccc(N2CCN(CC(=O)c3c[nH]c4ccccc34)CC2)cc1,nt,-27,-5,4,-6,5,nt,nt,nt,nt,nt,
COc1ccc2nc(C)cc(NCc3ccc(F)cc3)c2c1,nt,-112,-7,38*,24*,6,22*,18,30*,45*,44*,
O=C(NC1CCCCC1)c1cccc2c1C(=O)c1ccc(N3CCC(Cc4ccccc4)CC3)cc1S2(=O)=O,nt,-32,0,80*,21,-8,37*,41,1,nt,nt,
CCCCCCSc1cc(-c2nc3cnccn3c2NCCCC)ccc1OC,nt,-21,-2,41*,44*,3,26*,29,14*,40*,52*,
CC(=O)OCCNc1cc(Sc2nc3ccccc3[nH]2)c2nonc2c1[N+](=O)[O-],9,46,-5,56*,89*,60*,60*,3,99*,90*,38*,ABHD5-PLIN5 conf=71*;HNF4 counter=112*
COc1cc(/C=C2\Oc3cc(O)ccc3C2=O)ccc1O,nt,-58,2,31*,44*,4,15,19,-2,43*,47*,
O=C(/C=C/c1cccc(Cl)c1)c1ccc([N+](=O)[O-])o1,nt,-66,-1,26*,52*,96*,21*,4,96*,88*,19*,ABHD5-PLIN5 conf=103*;HNF4 counter=110*
O=C1C=CC(=O)N1CCCCCCCCCCN1C(=O)C=CC1=O,nt,2,-6,42*,5,58*,56*,34,96*,nt,nt,ABHD5-PLIN5 conf=68*;HNF4 counter=106*
CCN(CC)CCN1C(=O)/C(=C\c2ccc(Cl)c([N+](=O)[O-])c2)SC1=Nc1ccc(OC)cc1,nt,-7,-7,18,72*,39*,nt,nt,nt,54*,-28,ABHD5-PLIN5 conf=27*;HNF4 counter=14*
COc1cccc(C2=CC(c3ccccc3)n3ncnc3N2)c1 (stereo not drawn),10,nt,nt,nt,nt,nt,nt,nt,nt,nt,nt,
COc1ccc(NC(=O)/C(Cl)=C(/Cl)S(=O)Cc2ccccc2)cn1 (stereo not drawn),9,-55,-5,43*,92*,95*,49*,32,99*,92*,30*,ABHD5-PLIN5 conf=97*;HNF4 counter=103*
CS(=O)(=O)c1nc(-c2ccc(F)cc2)cc(C(F)(F)F)n1,15,-67,-1,40*,62*,51*,35*,8,97*,62*,12*,ABHD5-PLIN5 conf=63*;HNF4 counter=99*
CC1=C2CCCC[C@@]23C2C(=O)N(C)C(=O)[C@@H]2ON3OC1 (stereo partly drawn),nt,nt,-2,nt,-6,3,nt,nt,nt,nt,nt,
CCC(C)CN1C(=O)CN(S(C)(=O)=O)CC1(C)C(=O)NC(C)C (stereo not drawn),nt,nt,-4,nt,-15,5,nt,nt,nt,nt,nt,
CC(=O)Oc1ccc2cc(-c3nc4ccccc4n3C)c(=O)oc2c1,12,-4,3,22*,39*,7,15,42,5,38*,59*,
SMILES,TLR4 MyD88 comp,CRFBP-R2 block,m5-HT2A agonist,TLR9-MyD88 inh,NOD2-RIPK2 inh,ABHD5-PLIN5 inh,TLR9-MyD88 cf,BLA counter-1,TLR9 CHO cytotox,NOD2-RIPK2 conf,BLA counter-2,others
CC(O)CN(CC(C)O)c1ccc2c(c1)Cc1cc([N+](=O)[O-])ccc1-2 (stereo not drawn),nt,-187,-3,53*,60*,11,44*,45,5,22*,70*,
O=C(NCc1ccccc1C(F)(F)F)c1cccc2c1C(=O)c1ccc(N3CCC(N4CCCCC4)CC3)cc1S2(=O)=O,nt,-19,-4,30*,68*,12,30*,41,5,73*,70*,
OC(CSc1nnnn1-c1ccccc1)Cn1c2ccccc2c2ccccc21 (stereo not drawn),nt,nt,1,nt,-6,-1,nt,nt,nt,nt,nt,
CCC(c1nnnn1-c1ccc2c(c1)OCCO2)N1CCN(c2cccc(C)c2C)CC1 (stereo not drawn),nt,nt,4,nt,5,-6,nt,nt,nt,nt,nt,
CCC1(C(=O)OC)NC(c2ccco2)C2C(=O)N(c3ccc(F)cc3)C(=O)C21 (stereo not drawn),-13,-4,3,-1,-6,10,nt,nt,nt,nt,nt,
O=C(O)c1ccccc1C(=O)Nc1ccccc1,13,5,-1,-4,1,-8,nt,nt,nt,nt,nt,
Cc1ccc(/C=C2/NC(=O)N(Cc3ccc(Br)cc3)C2=O)o1,-4,-5,-4,22*,12,55*,2,2,13*,nt,nt,ABHD5-PLIN5 conf=63*;HNF4 counter=93*
O=C1C=CC(=O)N1CCNc1ncc(C(F)(F)F)cc1Cl,9,29,-5,28*,47*,45*,32*,11,100*,86*,24*,ABHD5-PLIN5 conf=61*;HNF4 counter=107*

# Screens deposited in PubChem by several laboratories.
